For test [1], the system named is IYD (gene 389434). Nature of the test: CCTE_GLTED_hIYD: CCTE's human Iodotyrosine Deiodinase (xIYD) Inhibition Assay, Great Lakes Toxicology and Ecology Division (GLTED) Lab (AID 2284317).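 Further: cell-free human IYD enzyme made in baculovirus insect cells; iodide freed from monoiodotyrosine measured by cerium arsenite color change at 420 nm.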 In a few lines: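 Cell-free; baculovirus/insect-cell hIYD + MIT substrate + chemical, 3 h. Dowex column cleanup, then Ce4+/As3+ Sandell-Kolthoff read at A420 nm. Triplicate plates; normalized to 3-nitro-L-tyrosine (positive) and DMSO/NaOH (solvent).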

Test [2] is described as follows: CCTE_Mundy_HCI_iCellGluta_NOG_NeuriteLength: CCTE's Neurite Outgrowth Assay in iCellGluta cells for Neurite Length, Mundy Lab (AID 2284318). In a few lines: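 Automated high-content imaging of betaIII-tubulin (Alexa Fluor-488) and Hoechst-stained cells gave neurite length, normalized to the DMSO baseline.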
Test [3] relates to TTR (gene 7276). Nature of the test: CCTE_GLTED_hTTR_0.5uM: CCTE's human Transthyretin (hTTR) Inhibition Assay, with 0.5uM TTR, Great Lakes Toxicology and Ecology Division (GLTED) Lab (AID 2284320; active means hit-call score of the fitted dose curve at least 0.9, where 1 is the maximum; inactive means score below 0.9). In a few lines:
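Probe (ANSA) displacement from 0.5 uM human transthyretin was followed by fluorescence (ex 380, em 475) after a 2 h incubation with chemical. Activity was scored as signal loss and fitted positively relative to DMSO.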

Test [4] is described as follows: CCTE_Mundy_HCI_iCellGluta_NOG_NeuronCount: CCTE's Neurite Outgrowth Assay in iCellGluta cells for Neuron Count, Mundy Lab (AID 2284340).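 Further: cells fixed about 48 h after compound addition.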 In a few lines: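 Neuron count read by automated high-content imaging of Hoechst 33342 and betaIII-tubulin/Alexa Fluor-488 labelling in human iPSC glutamatergic neurons. Activity fitted relative to DMSO.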
The nature of test [5]: TAMU_PeakParms_SingleDonor1434_Asystole: Texas A&M University (TAMU) 1.5-hr Human Induced Pluripotent Stem Cell (iPSC)-derived Cardiomyocytes Calcium (Ca+2) Flux Assay for Cardiotoxicity: Asystole (quiescence of beating) (AID 2284328). In a few lines: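 Human iPSC-derived cardiomyocytes (donor 1434) were exposed to 0.2, 1, 10 and 100 uM compound in 0.5% DMSO for 90 min at 37C. Ca2+-dye fluorescence gave average peak frequency; POD is EC95, a 95% beat-rate drop versus DMSO.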

Test [6] can be described thus: CCTE_Deisenroth_DEVTOX-GLR_legacy_CellCount: (Legacy) Viability Assessment in CCTE's DevTox GLR-Endo Assay, Deisenroth Lab (AID 2284331; active means hit-call score of the fitted dose curve at least 0.9, where 1 is the maximum; inactive means score below 0.9). The settings on record: actives raise or lower the signal. In a few lines: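 Viability is taken from imaged nuclei counts in fixed RUES2-GLR cultures after 48 h of differentiation under two 24 h-spaced chemical exposures, 10 concentrations from 1 nM to 200 uM, gain or loss versus DMSO baseline.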

The nature of test [7]: CCTE_Deisenroth_5AR_NBTE_donor: CCTE's 5alpha-reductase NanoBRET Target Engagement Assay […], Deisenroth Lab (AID 2284319; active means hit-call score of the fitted dose curve at least 0.9, where 1 is the maximum; inactive means score below 0.9). The settings on record: actives raise or lower the signal. In a few lines:
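SRD5A2-NanoLuc, HEK293T, 20 h expression. Chemical 10 nM - 29.9 uM, 8 conc, duplicate; 3 h preincubation + 2 h testosterone tracer. Nano-Glo substrate plus extracellular NanoLuc inhibitor; donor lum 460 nm. DMSO baseline, bidirectional fit.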
On the technique in general: BRET reads energy transfer from a luciferase to a nearby fluorophore.

Test [8] in a line: CCTE_Deisenroth_5AR_NBTE_acceptor: CCTE's 5alpha-reductase NanoBRET Target Engagement Assay - Autofluorescence Screen, Deisenroth Lab (AID 2284321; active means hit-call score of the fitted dose curve at least 0.9, where 1 is the maximum; inactive means score below 0.9;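 further: compound fluorescence in the acceptor channel under 460 nm excitation flags autofluorescence artifacts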). The settings on record: actives raise or lower the signal. The gist of the method: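 Autofluorescence counter-screen: chemicals at an assumed nominal 100 uM in DMSO were scanned in three independent runs with 460 nm excitation. Gain or loss of acceptor signal was fitted bidirectionally against DMSO.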

Test [9] relates to SRD5A2 (gene 6716). The test is described as follows: CCTE_Deisenroth_5AR_NBTE_ratio: CCTE's 5alpha-reductase NanoBRET Target Engagement Assay - Ratio, Deisenroth Lab (AID 2284322; active means hit-call score of the fitted dose curve at least 0.9, where 1 is the maximum; inactive means score below 0.9). The settings on record: actives raise or lower the signal. The gist of the method:
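SRD5A2-NanoLuc HEK293T; cmpd 10 nM-29.9 uM, 3 h preinc + testosterone tracer 2 h; NanoBRET ratio 650/460; bidirectional fit vs DMSO.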

Test [10] relates to Brachyury (BRA) Protein Expression, Deisenroth Lab, TBXT (gene 6862). The test is described as follows: CCTE_Deisenroth_DEVTOX-GLR_legacy_Bra: (Legacy) CCTE's DevTox GLR-Endo Assay Evaluation of Brachyury (BRA) Protein Expression, Deisenroth Lab (AID 2284329; active means hit-call score of the fitted dose curve at least 0.9, where 1 is the maximum; inactive means score below 0.9). The gist of the method: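 High-content imaging of fixed RUES2-GLR cells after a 48-hour differentiation with two compound exposures yields percent cells whose Bra signal exceeds pluripotent control median by 5x BMAD; values are baseline-corrected to DMSO.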

The nature of test [11]: IUF_NPC1_cytotoxicity_72hr: Cytotoxicity Assessment at 72 hours in the Leibniz Research Institute for Environmental Medicine (IUF) Neural Progenitor Cell Proliferation Assay (NPC1) (AID 2284332).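 Further: rising LDH signal means more cytotoxicity.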 The gist of the method:
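LDH in supernatant, resazurin→resorufin fluorescence (RFU), 72 h exposure, no re-dosing. Cells: primary hNPC spheres, one per well, EGF+FGF medium, 37C/5% CO2, pH 7.2-7.6. Fit: positive direction vs baseline and dynamic range.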

Test [12] can be described thus: VALA_MIGHUV2_CellCount: Viability Assessment in the VALA Sciences human Umbilical Vein Endothelial Cell Migration (MIGHUV) Assay, Area of Scratch Wound after Recovery (AID 2284314). In a few lines:
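Viability read-out: Hoechst-stained nuclei counted by fluorescence imaging after a 24 h recovery period in fixed, scratched HUVEC plates. Compound was dosed within 30 min of scratching at six concentrations (triplicate); DMSO at 0.1 % served as baseline.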

Test [13] in a line: VALA_MIGHUV2_Bcatenin: VALA Sciences human Umbilical Vein Endothelial Cell Migration (MIGHUV) Assay, Nuclear Translocation of beta-Catenin after Recovery (AID 2284315). In a few lines:
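Nuclear beta-catenin imaged by immunofluorescence with Hoechst counterstain in fixed HUVEC, 24 h after scratch wounding and chemical addition. Six-point concentration-response in triplicate; activity scored as signal increase over 0.1% DMSO vehicle.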

Test [14] in a line: VALA_MIGHUV2_WoundArea: VALA Sciences human Umbilical Vein Endothelial Cell Migration (MIGHUV) Assay, Area of Scratch Wound after Recovery (AID 2284316). The gist of the method:
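Wound-area endpoint read by fluorescence imaging of Hoechst-stained nuclei after a 24 h recovery period following scratch of HUVEC monolayers (9000 cells/well). Chemicals dosed within 30 min post-scratch, triplicate 6-point series, 0.1% DMSO vehicle; Cytochalasin D positive control.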

Test [15] is described as follows: VALA_MIGHUV1_ScratchOnly_CellCount: Viability Assessment in the VALA Sciences human Umbilical Vein Endothelial Cell Migration (MIGHUV) Assay, Scratch Wound Inhibited Recovery (AID 2284327). The gist of the method: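 Hoechst-stained nuclei in the scratch wound were counted by high-content imaging after a 24 h recovery period. Scratched HUVEC monolayers received 6-point concentration series, triplicate, in 0.1% DMSO, fit against DMSO.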

A short description of test [16]: VALA_TUBIPS_Antagonist_CellCount: Viability Assessment in the VALA Sciences human iPS-derived Endothelial Tubule Formation (TUBIPS) Antagonism Assay (AID 2284335). The protocol: VALA_TUBIPS_Agonist is a cell-based, multiplexed assay that uses human iPS-derived endothelial cells (iPSC). Measurements were taken 72 hours after chemical dosing in a 96-well plate.VALA_TUBIPS_Antagonist_CellCount is the one of two assay components measured from the VALA_TUBIPS_Antagonist assay. It is designed to make measurements of viability, a form of viability reporter, as detected with fluorescence intensity signals by HCS Fluorescent Imaging technology. Data from the assay component VALA_TUBIPS_Antagonist_CellCount was analyzed at the endpoint, VALA_TUBIPS_Antagonist_CellCount, in the positive analysis fitting direction relative to DMSO as the negative control and baseline of activity. Using a type of viability reporter, loss-of-signal activity can be used to understand viability. To generalize the intended target to other relatable targets, this assay endpoint is annotated to the cell cycle intended target family, where the subfamily is cell count.
[…]

Test [17] can be described thus: VALA_MIGHUV1_ScratchOnly_WoundArea: VALA Sciences human Umbilical Vein Endothelial Cell Migration (MIGHUV) Assay, Area of Scratch Wound Inhibited Recovery (AID 2284336). In a few lines: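 Wound area remaining after 24 h recovery imaged by Hoechst nuclear fluorescence in scratched HUVEC cultures, chemicals added within 30 min of scratching across a 6-point series. Gain of signal fitted against 0.1% DMSO; cytochalasin D positive control.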

A short description of test [18]: VALA_TUBIPS_Agonist_CellCount: Viability Assessment in the VALA Sciences human iPS-derived Endothelial Tubule Formation (TUBIPS) Agonism Assay (AID 2284338).

“And” between values parts separate entries of the source, which are not always exact repeats. Identical values can stand only once. Results filed as inconclusive are left out. The source made the active and inactive calls. How the source made its calls, unless noted: active means hit-call score of the fitted dose curve at least 0.9, where 1 is the maximum; inconclusive means response in the unintended direction; inactive means score below 0.9.

Turning to `NC(=O)NN=Cc1ccc([N+](=O)[O-])o1`, the AC50 in [1] is 74.4 µM (active).
Take `FC(F)=C(F)C(F)(F)C(F)(F)C(F)(F)C(F)(F)C(F)(F)C(F)(F)F`: the compound was called inactive in [2] and in test [4]. Besides, the concentration at half-maximal activity (AC50) in [3] was 62.1 µM (active).
With `c1ccc2cc3ccccc3cc2c1`, the call in test [2], in test [5] and in test [4] was inactive.
On to `OC(O)(C(F)C(O)(O)C(F)(F)F)C(F)(F)F`, for which the result in [2] and in [4] was inactive.
With `NC(=O)N1c2ccccc2C=Cc2ccccc21`, in [6], the concentration at half-maximal activity (AC50) was 67 µM (active).
Turning to `FC(F)(F)C(F)(F)C(F)(F)C(F)(F)C(F)(F)C(F)(F)I`, the result in test [2] was inactive.
Consider `O=S(=O)(O)c1ccc(N=Nc2c(O)ccc3cc(S(=O)(=O)O)ccc23)cc1`, for which the AC50 was 36.5 µM (active) in [7] and 61.8 µM (active) in test [9]. Further, in [8], the compound was called inactive.
As to `Nc1ccn([C@@H]2O[C@H](CO)[C@@H](O)[C@@H]2O)c(=O)n1`, the AC50 in [2] is 741 nM (active) and 1.09 µM (active); in test [10], 0.152 µM (active); in test [6] it was 0.259 µM (active); in test [4] it was 415 nM (active) and 814 nM (active). Besides, the compound was called inactive in test [11].
On to `CCCCCCCC/C=C\CCCCCCCC(=O)OC[C@@H](O)[C@H]1OC[C@H](O)[C@H]1O`, for which the outcome in [7], in test [8] and in [9] was inactive.
On to `COc1cc2c(c(OC)c1OC)-c1ccc(OC)c(=O)cc1[C@@H](NC(C)=O)CC2`, for which the outcome in test [5] was inactive.
For the compound `C[C@]12C=CC(=O)C=C1CC[C@H]1[C@@H]3C[C@@H](O)[C@](O)(C(=O)CO)[C@@]3(C)C[C@H](O)[C@@]12F`, the half-maximal activity concentration (AC50) in test [2] was 19.8 µM (active).
In the case of `O=S(=O)(O)CCC(F)(F)C(F)(F)C(F)(F)C(F)(F)C(F)(F)C(F)(F)F`, the AC50 in test [3] was 5.35 µM (active).
On to `CCCCCCCCCC`, for which the outcome in [12], in test [13], in [14], in test [15], in test [16] and in test [17] was inactive. In [18], the AC50 is 7.79 µM (active).
Regarding `O=C(Cl)C(F)(F)C(F)(F)C(F)(F)C(=O)Cl`, the outcome in [2] and in [4] was inactive.

As usually defined, the AC50 is the concentration at which the activity in the assay is half-maximal.

The record behind these values is PubChem BioAssay (EPA / NIEHS).
